High-throughput results: PubChem, National Center for Advancing Translational Sciences (NCATS)
TRHR PAM = qHTS for Small Molecule Agonists and Allosteric Enhancers of Human TRH Receptor: Primary Screen for Enhancers; 360,000 tested, 0.66% active; enhancement, % at 2 µM; Thyrotropin-releasing hormone receptor (Homo sapiens), P34981; TRHR cells, fluo-8 calcium fluorescence, EC20 TRH enhancement; in the data active = enhancement above about 30%; note: 0% is about no effect
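TRHR-expressing cells loaded with fluo-8 calcium dye were read kinetically (ex 480/em 530) during compound addition, then stimulated with an EC20 of TRH (10 nM final). Enhancement of the Gq-mediated intracellular calcium response was scored.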
TRHR ag = qHTS for Small Molecule Agonists and Allosteric Enhancers of Human TRH Receptor: Primary Screen for Agonists | Thyrotropin-releasing hormone receptor (Homo sapiens), P34981 | 360,000 tested, 0.18% active | activation, % at 2 µM | TRHR cells, calcium flux fluo-8, FDSS agonist mode | AID 493084, 2011; note: 0% is about no effect
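Fluo-8-loaded TRHR cells; 10 s baseline, compound added, kinetic Ca2+ fluorescence read 1/s, agonist mode.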
D1 antag = Antagonist of Human D 1 Dopamine Receptor: qHTS; HEK293 TREx D1 cells, calcium flux, dopamine EC80; stronger effect = lower value; activity change, negative = inhibition, % at 10 µM; 360,000 tested, 3.2% active; AID 504652, 2011; in the data active = activity change below about -30%; note: % is set by controls: 0 for no effect and ±100 for the full control effect
Target sequence (P21728 whole entry, looked up): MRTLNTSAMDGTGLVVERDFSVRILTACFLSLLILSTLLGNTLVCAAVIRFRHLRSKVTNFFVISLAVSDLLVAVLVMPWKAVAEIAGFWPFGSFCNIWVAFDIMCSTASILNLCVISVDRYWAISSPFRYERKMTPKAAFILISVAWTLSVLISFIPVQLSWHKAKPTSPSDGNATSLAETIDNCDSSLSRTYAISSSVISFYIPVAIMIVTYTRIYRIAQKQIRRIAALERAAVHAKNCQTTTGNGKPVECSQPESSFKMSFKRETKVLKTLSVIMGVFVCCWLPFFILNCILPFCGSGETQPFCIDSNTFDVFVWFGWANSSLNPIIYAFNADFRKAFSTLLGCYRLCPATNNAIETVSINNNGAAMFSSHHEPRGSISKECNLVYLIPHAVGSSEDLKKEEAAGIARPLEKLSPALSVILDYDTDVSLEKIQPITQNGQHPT
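Compound effects on dopamine-evoked calcium signalling were measured in tetracycline-induced HEK293 Trex D1 cells. Dopamine at EC80 followed a 180 s compound pre-read, and fluorescence was tracked kinetically for 180 s more.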
D1 agonist = Allosteric Agonists of the Human D1 Dopamine Receptor: qHTS | D(1A) dopamine receptor (Homo sapiens), P21728 | HEK293 T-REx D1 cells, calcium flux, agonist mode | activation, % at 2 µM | 360,000 tested, 1% active; note: 0% is about no effect
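Tetracycline-induced HEK293 TREx D1 cells, force-coupled to calcium signalling, were dye-loaded with a no-wash calcium kit. Compound was pin-added after a 10 s baseline. Fluorescence was read kinetically at 1 cycle/s for 180 s, with calcium rises flagged as agonism.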
D1 PAM = Potentiators of Human D1 Dopamine Receptor: qHTS; HEK293 TREx D1 cells, calcium flux, dopamine EC20 potentiation; potentiation, % at 10 µM; 360,000 tested, 0.036% active; AID 504651, 2011; in the data active = potentiation above about 30%; note: 0% is about no effect
Active calls of the source: *; / = no result given. This is a sample that favours compounds with a hit; in the whole collection about 4.7% have one here. Cut-off read from the data, not from the text of the source, unless noted: active = activation above about 30%; inactive = the rest.

SMILES	TRHR PAM	TRHR ag	D1 antag	D1 agonist	D1 PAM
Cn1cc(-c2cc3n(n2)CCC(=O)N3CC(=O)NCc2ccccc2)c2ccccc21	-1	0	-8	-1	-2
COc1ccc(OC)c(CCNc2ncnc3onc(-c4ccc(Cl)cc4)c23)c1	-10	2	-3	11	0
O=C(Nc1ccc(F)cc1F)Nc1csc2ccccc12	1	2	-33*	13	-5
CCCCOc1ccc(C2c3c(oc4ccccc4c3=O)C(=O)N2c2nc(C)c(C(=O)OCC)s2)cc1OC (stereo unspecified)	1	0	-31*	0	-2
Cc1cccc(N(C)S(=O)(=O)c2ccc(-c3cnc(C4CC4)o3)cc2)c1	0	1	-38*	9	-10
COc1cccc(C2C(C(=O)Nc3ccccc3)=C(C)Nc3nnnn32)c1OC (stereo unspecified)	1	1	-24	5	2
COc1ccc(OC)c(C=Nc2ccccc2-c2nc3ccccc3[nH]2)c1	-5	-1	-1	-1	3
CC(=O)Nc1ccc2c(COC(=O)[C@H](C)N3C(=O)C4CCCCC4C3=O)cc(=O)oc2c1 (stereo partly specified)	2	1	-10	1	0
C=CCN1c2ccccc2[C@]23C[C@@H](C(=O)OC)N(C(=O)C4CCC4)C2=NC(C(=O)OC)=C(C(=O)OC)[C@H]13	2	0	-20	6	-1
Nc1ccc(S(=O)(=O)NC2=NCCCCC2)cc1N	10	2	12	3	-5
Cc1cc(C)cc(Nc2nc3c(S(=O)(=O)c4cccc(Cl)c4)nnn3c3ccsc23)c1	7	0	4	1	-6
COc1cccc(C(=O)Nc2ccc(C(=O)O)cc2)c1	5	0	3	4	3
Cc1ccc(C(=O)N2CCCC(CCC(=O)N3CCN(c4ccccn4)CC3)C2)cc1C (stereo unspecified)	-5	-1	-39*	7	-5
CN(C)CCCNc1nc2sc3c(c2c(=O)n1CCc1ccccc1)CCCCC3	-3	9	-24	59*	-3
CCn1c(/C(C#N)=C/c2ccccc2Cl)nc2ccccc21	50*	1	1	1	1
Cc1ccc(O)c(NC(=S)NC(=O)Cc2ccc(Cl)cc2)c1	-24	19	-62*	96*	-28
COC(=O)N1C(=O)[C@](c2ccc(OC)cc2)(C(C)C)N1C(=O)OC	0	10	15	4	-4
CCCOc1cccc(C(=O)N2CCCCC2CCN2CCCCC2)c1 (stereo unspecified)	0	-1	-10	5	-1
CC(=O)c1ccc(N(CC(=O)NC2CCCC2)C(=O)CCC(=O)Nc2cc(C)on2)cc1	-2	1	-36*	1	-7
Cn1cc(Br)c(C(=O)N/N=C/c2cccc(OC3CSC3)c2)n1	-2	0	-30*	2	2
COc1ccccc1N1CCN(/N=C\c2sccc2C)CC1	-6	0	-43*	5	-4
Cc1ccc(S(=O)(=O)N2CCN(C(=O)c3cc(-c4ccc(Br)cc4)n[nH]3)CC2)c(C)c1	4	0	2	1	8
CC(C)OCCCNC(=O)c1ccc2c(c1)NC(=O)c1ccccc1S2	-3	0	1	3	-3
CCn1c(N2CCN(C(=S)NCC(C)C)CC2)nc2ccccc21	-6	0	-3	5	-3
COCC(=O)Nc1nnc(C2CCCCC2)s1	5	0	-2	5	0
SMILES	TRHR PAM	TRHR ag	D1 antag	D1 agonist	D1 PAM
CC1=C(C(=O)OC2CCCCC2)C(c2ccc(F)cc2)NC(=O)N1 (stereo unspecified)	-8	-1	-2	0	5
O=C1C(Cl)=C(N2CCCC2)C(=O)N1c1ccc(F)cc1	0	0	-33*	9	-5
COc1ccccc1C(=O)NNC(=S)NC(=O)c1ccco1	1	6	-7	50*	-1
O=C1CSC(=S)N1/N=C/c1cc(Br)c(O)c(Br)c1	32*	160*	4	422*	0
Cc1c(C(=O)NCc2ccc(F)cc2)sc2nc(-c3ccc(F)cc3)cn12	0	0	-50*	4	-5
O=C(c1ccc2c(Cl)c3c(nc2c1)CCCC3)N1CCN(c2cccc(Cl)c2)CC1	33*	0	-9	7	6
CC(C)OCC(O)CN1CCC(Cc2ccccc2)CC1 (stereo unspecified)	2	0	-2	0	2
COc1ccc(C(=O)C[n+]2ccc3c(c2)nc(-c2cc(OC)c(OC)cc2OC)n3C)cc1	-8	0	-31*	1	-4
CCCCn1c(=O)c(CCC(=O)OCC(=O)NC(=O)NCCC(C)C)nc2ccccc21	30*	0	2	1	0
CCCN(CC(=O)Nc1ccccc1OC)C(=O)c1ccc(COc2ccccc2)o1	1	0	-9	5	1
Cc1cc(Br)ccc1NC(=O)CN(C)C(=O)C1CSC2(C)CCC(=O)N12 (stereo unspecified)	-5	0	-33*	2	/
N#CCSc1ccccc1NC(=O)COC(=O)CCN1C(=O)C2CC=CCC2C1=O (stereo unspecified)	2	0	19	6	/
CCN(CC)C(=O)NC1CC2CCCC(C1)N2Cc1ccccc1 (stereo unspecified)	1	0	-8	0	0
Fc1ccc(NCc2ccccc2-c2nnc(-c3ccccc3Cl)o2)cc1	-1	0	9	-1	0
CCCCC1=NN(C(=O)c2ccco2)C(O)(C(F)(F)F)C1 (stereo unspecified)	36*	-1	0	1	-3
O=C1NC(=Nc2ccccc2)S/C1=C\C=C\c1ccco1	1	-1	14	7	-3
CC1(CCc2ccc3c(c2)OCO3)NC(=O)c2ccccc2N1 (stereo unspecified)	-6	0	-9	2	-6
Cc1nc2cc(CO)ccc2n1C	1	0	0	1	1
COc1ccc(C(=O)OC(C)C(=O)NC2CCCCC2C)cc1S(=O)(=O)N1CCOCC1 (stereo unspecified)	-7	-1	1	8	1
CCN(CC)c1ccc2cc(-c3nc4ccccc4[nH]3)c(=O)oc2c1	-23	207*	-77*	547*	-10
COc1ccc(CCNC(=O)c2ccc3c(c2)N(Cc2ccc(Cl)cc2)CCS3)c(OC)c1	0	0	-20	0	9
O=C(Nc1ccccc1)c1ccc2c(c1)CCN2S(=O)(=O)c1ccccc1	1	1	-32*	10	-2
CC1(NC(=O)Nc2cccc3ccccc23)CCS(=O)(=O)C1 (stereo unspecified)	-2	0	-4	0	6
COc1cc2c(cc1OC)C(COc1ccc(C(C)C)cc1)N(C(=O)COc1ccccc1)CC2 (stereo unspecified)	7	1	-10	7	-2
